Screens (PubChem)
HSF-1 act = increases HSF-1 driven luciferase reporter signal. NIH3T3-HGL HSF-1 luciferase reporter, MG132, 8 h; 100% = twice DMSO control signal. activation, % at 9 µM. 300,000 compounds, 1.7% hits. AID 504408;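 active = mean replicate activation of at least 50% with a set share of replicates each reaching 50%; inconclusive = only one of those two conditions met; inactive = mean below 50% and too few replicates reaching it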;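 also: 0% = median of the neutral control wells and 100% = twice that signal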
Vif inh = blocks HIV Vif function. 340,000 compounds, 0.35% hits. HEK293T cells, Vif self-association by quenched fluorescence, imaging, 24 h. inhibition, % at 7.49 µM; in the data active = inhibition above about 50%, passing the limit was not always enough; inconclusive = no clear call, values can overlap the other calls; inactive = below about 31%
esBAF inh = SWI/SNF esBAF complex inhibition. 350,000 compounds, 2% hits. reporter increase, % at 12.5 µM. AID 602393. mouse ES cells, Bmi1-luciferase knock-in reporter, 24 h; 100% = twice the neutral-well signal; in the data active = activation above about 40%; inconclusive = no clear call, values can overlap the other calls;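 also: 0% = median of the plate's neutral control wells and 100% = double that signal; a rise in the Bmi1 reporter signal indicates esBAF inhibition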
HSF1 inhib = HSF1 inhibition | NIH3T3-HGL HSE-luciferase, MG132-induced, luminescence 8 h; active compounds read low | activity change, negative = inhibition, % at 7.5 µM (by protocol) | 300,000 compounds, 0.77% hits | AID 2098;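 active = more than half of replicate wells show activity change below -50%, luminescence cut by over half; inconclusive = some wells, but at most half, below -50%; inactive = no replicate well below -50%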;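 also: luciferase reports HSF-1 transcriptional activity via heat shock element; 0% = median of DMSO wells and -100% = zero luminescence signal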
An asterisk follows results filed as active; ? = inconclusive; nt = not tested or not shown. Hits are enriched below; roughly 3.4% of the tested compounds scored in any of these assays.

SMILES	HSF-1 act	Vif inh	esBAF inh	HSF1 inhib
O=c1c(Cl)c(Cl)cnn1-c1ccccc1	-96	0	nt	-96*
COCC(=O)N1CC[C@@H]2[C@H]1c1cc(C#Cc3ccccc3)ccc1N[C@@H]2CO	nt	nt	12	nt
CCOC(=O)C1(CCOc2ccccc2)CCN(Cc2cc(OC)c3c(c2)OCO3)CC1	57*	-8	-4	27
c1ccc(-c2csc(N3CCCCCC3)n2)cc1	-1	0	43*	1
COc1ccc([C@H]2[C@H](C(=O)OC(C)(C)C)N3N=Cc4ccccc4C3C23C(=O)c2ccccc2C3=O)cc1OC (stereo partly specified)	2	-10	2	1
C/C=C/c1cnc2c(c1)C(=O)N([C@H](C)CO)C[C@H](C)[C@H](CN(C)Cc1cccc(C(=O)O)c1)O2	nt	nt	-5	nt
Cc1cc(/C=N\NC(=O)COc2cccc3cccnc23)c(C)n1-c1ccc(Br)cc1	-4	-2	nt	-2
C[C@@H]1CN([C@@H](C)CO)C(=O)Cc2cc(NC(=O)Nc3ccc(C(F)(F)F)cc3)ccc2O[C@@H]1CN(C)Cc1ccc(Oc2ccccc2)cc1	nt	nt	-15	nt
C[C@H](CO)N1C[C@H](C)[C@@H](CN(C)Cc2ccccc2)Oc2ccc(NC(=O)Cc3cn(C)c4ccccc34)cc2C1=O	nt	nt	-7	nt
CCOC(=O)N1CCN(C(=O)Cn2ncc3ccccc32)CC1	8	12	-9	-3
COCC#Cc1ccc2c(c1)O[C@H](CN(C)CC1CCOCC1)[C@@H](C)CN([C@H](C)CO)S2(=O)=O	nt	nt	-1	nt
O=C(/C=C/c1ccc(OCCCF)cc1)N1CCN(Cc2ccccc2)CC1	61*	-7	8	8
O=C(CN1C(=O)NC2(CCCCCC2)C1=O)Nc1ccc(Cl)cc1Cl	nt	2	-6	nt
CO[C@H]1CN(C)C(=O)c2cc(NC(=O)Nc3ccc4c(c3)OCO4)ccc2OC[C@H](C)NC[C@H]1C	nt	nt	44*	nt
CCOC(=O)c1cnc2ccccc2c1NCc1ccco1	20	0	nt	6
Cn1nc(C(F)(F)F)c(C(=O)Nc2ccc(C(F)(F)F)cc2)c1Cl	16	0	-2	9
COc1ccc(OCC(=O)Nc2ccc3oc(-c4ccncc4)nc3c2)cc1	8	11	10	21
O=C(Nc1ccc(NC(=O)c2ccc(Cl)cc2Cl)cc1)c1ccc2c(c1)OCO2	4	-4	1	-10
COc1ccc([C@@H]2C[C@@H](c3ccccc3)Oc3c(C)ccc(C(C)C)c32)cc1	-74	nt	nt	-66*
CCO/C(C)=N/Oc1cnc2ccccc2c1	nt	0	66*	nt
COc1ccc2c(=O)c(-c3nc(C)cs3)coc2c1	17	-6	nt	7
CSc1nnnn1-c1c(C)cccc1C	-13	51*	nt	-8
C[C@H](CO)N1C[C@H](C)[C@H](CN(C)S(=O)(=O)c2ccccc2)Oc2ccc(NS(C)(=O)=O)cc2C1=O	nt	nt	-12	nt
Cc1cccc(C)c1NC(=O)COc1ccc2c(C)c(Cc3ccccc3)c(=O)oc2c1C	20	53*	nt	0
CC(C)COC(=S)Nc1ccccc1	16	nt	59*	17
SMILES	HSF-1 act	Vif inh	esBAF inh	HSF1 inhib
CCOc1ccc(N(Cc2ccc(OC)c(OC)c2)C(=O)c2ccco2)cc1	-23	-1	nt	-5
CN(C)CC(=O)N[C@@H]1CC[C@H](CCNC(=O)C2CCCC2)O[C@@H]1CO	nt	nt	-6	nt
Cc1ccc2c(CC(=O)Nc3sccc3C(N)=O)coc2c1	84*	-6	nt	55
CC(C(=O)NC1CCCCCC1)c1ccc([N+](=O)[O-])cc1 (stereo unspecified)	3	13	2	-6
COCC(=O)N(C)C[C@H]1Oc2ncc(-c3ccc(C#N)cc3)cc2C(=O)N([C@H](C)CO)C[C@@H]1C	nt	nt	4	nt
O=C(NCc1ccco1)c1cc(-c2ccc3c(c2)OCO3)on1	71*	3	16	23
O=C(N1CCOCC1)N1CCN(c2nc(-c3ccc(F)cc3)cs2)CC1	6	-11	6	-2
COc1ccc(C(=O)N/N=C(/C)c2cccc(NC(=O)c3ccncc3)c2)cc1OC	-7	6	7	-4
CCCCS(=O)(=O)/C=C\C=C/S(=O)(=O)CCCC	-84	1	nt	-83*
COc1ccc(-c2ccc(C(=O)Nc3ccc(Cl)cc3)c3occc23)c(C)c1	nt	-16	80*	nt
Cc1cc(NCc2ccccc2)n2ncc(-c3ccccc3)c2n1	80*	-9	21	40
CC(C)(C)C(=O)Nc1nc2c(s1)CN(Cc1ccccc1)CC2	16	7	nt	17
Cc1ccc(-c2ccc(SCC(=O)NC3CCCC3)nn2)cc1	34	-9	nt	13
O=C(CN(CC1CCCO1)C(=O)CNS(=O)(=O)c1ccc(F)cc1)NC1CCCC1 (stereo unspecified)	63*	6	0	21
Cc1cccc(OCC(=O)Nc2ccncc2)c1C	-75	-1	-1	-68*
O=C(Nc1ccc(F)cc1)c1ccccc1	65*	5	81*	29
CCCCCC(=O)Nc1ccc(Cc2ccncc2)cc1	-9	80*	-2	-2
Cn1c(CCN2CCN(c3ccccc3)CC2)nc2cc(NC(=O)c3ccco3)ccc21	128*	1	6	103
CS(=O)(=O)Nc1ccc2c(c1)[C@H]1C[C@H](CC(=O)NC3CCCC3)O[C@H](CO)[C@H]1O2	nt	nt	1	nt
Brc1ccccc1-n1nnc(-c2cccnc2)n1	-1	-4	?	7
CCC1Oc2ccccc2C(=O)N(CC(=O)c2ccc3c(c2)OCCO3)C1=O (stereo unspecified)	33	-2	69*	29
Cc1cc(C(=O)Nc2nc3ccc(S(C)(=O)=O)cc3s2)c(C)o1	29	15	53*	19
Cc1onc(-c2ccccc2)c1C(=O)N/N=C/c1cccc(O)c1	67*	-7	nt	30
COc1ccccc1-c1cn(CC[C@H]2CC[C@@H](NC(=O)Cc3ccccn3)[C@H](CO)O2)nn1	nt	nt	2	nt
Fc1ccc(-n2nnc(-c3cccnc3)n2)cc1	40	-1	62*	18
SMILES	HSF-1 act	Vif inh	esBAF inh	HSF1 inhib
CCn1c(=O)cc(SCC(=O)N2CCN(C)CC2)c2ccccc21	63*	-1	-13	33
COc1ccc2nc(/N=C(\N)NC(=O)N3c4ccccc4Sc4ccccc43)nc(C)c2c1	-2	-5	nt	5
CCn1c(O)c(N=NC(=O)c2cccs2)c2ccccc21	63*	5	nt	19
O=C(OCc1nc2ccccc2s1)C1CCN(S(=O)(=O)c2cccs2)CC1	9	nt	56*	-5
Fc1ccc(CSc2nnc(-c3cnccn3)n2Cc2ccco2)cc1	30	-2	nt	19
Oc1[nH]c2ccc(Br)cc2c1N=NC(=S)N1CCOCC1	240*	-3	nt	236
COc1cc(/C=C(\C#N)c2ccccn2)cc(OC)c1O	-12	-4	2	-5
